Shown are actives, neighbours in structure and some others; about 3.2% of the full set was active somewhere.
Mcl1-Noxa inh: Mcl-1/Noxa interaction inhibition | Q07820 | inhibition, % at 21.7 µM | TR-FRET Mcl-1/Noxa peptide binding, 2 h | 220,000 compounds, 1.5% hits;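 active = compounds that cut the protein-peptide binding signal by more than 50% relative to plate controls in a single-dose test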;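 also: His-tagged Mcl-1 with rhodamine Noxa BH3 peptide and terbium anti-His antibody; 0% = Mcl-1 plus Noxa peptide wells and 100% = peptide-only wells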
14-3-3 Bad inh: disrupts binding of bovine 14-3-3 zeta to phospho-Bad peptide; inhibition, % at 21.7 µM; 220,000 compounds, 0.71% hits; TR-FRET 14-3-3zeta/Dy647-pBad peptide displacement, 1 h; AID 781;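 active = inhibition above about 70%, limit read from the data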;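 also: 0% = full 14-3-3 plus peptide FRET controls and 100% = background without 14-3-3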
Target sequence (P63103 whole entry, looked up): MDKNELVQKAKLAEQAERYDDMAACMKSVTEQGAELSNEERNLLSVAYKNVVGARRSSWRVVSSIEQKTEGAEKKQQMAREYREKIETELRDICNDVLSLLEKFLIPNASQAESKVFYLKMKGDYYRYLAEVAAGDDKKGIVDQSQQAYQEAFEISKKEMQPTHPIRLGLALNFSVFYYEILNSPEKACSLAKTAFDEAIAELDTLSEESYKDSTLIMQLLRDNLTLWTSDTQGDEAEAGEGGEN
Mcl1 Bid PPI: disrupts binding of human Mcl-1 to Bid peptide | Q07820 | 220,000 compounds, 0.97% hits | inhibition, % at 21.7 µM | TR-FRET Mcl-1/Bid-Dy647 peptide binding, 1536-well | AID 1021;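 active = compounds that cut the binding signal by more than half at the single screening dose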;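 also: His-tagged Mcl-1 with europium anti-His antibody binding Bid BH3 peptide; 0% = Mcl-1 plus peptide wells and 100% = peptide-only wells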
p47phox inh: p47phox (human) inhibition. inhibition, % at 24.7 µM. P14598. p47phox/p22phox peptide binding, fluorescence polarization, 2 h. 220,000 compounds, 0.53% hits;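 active = inhibition above about 30%, limit read from the data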;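 also: 0% = p47phox with labelled peptide and 100% = labelled peptide alone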
Target sequence (P14598 whole entry, looked up): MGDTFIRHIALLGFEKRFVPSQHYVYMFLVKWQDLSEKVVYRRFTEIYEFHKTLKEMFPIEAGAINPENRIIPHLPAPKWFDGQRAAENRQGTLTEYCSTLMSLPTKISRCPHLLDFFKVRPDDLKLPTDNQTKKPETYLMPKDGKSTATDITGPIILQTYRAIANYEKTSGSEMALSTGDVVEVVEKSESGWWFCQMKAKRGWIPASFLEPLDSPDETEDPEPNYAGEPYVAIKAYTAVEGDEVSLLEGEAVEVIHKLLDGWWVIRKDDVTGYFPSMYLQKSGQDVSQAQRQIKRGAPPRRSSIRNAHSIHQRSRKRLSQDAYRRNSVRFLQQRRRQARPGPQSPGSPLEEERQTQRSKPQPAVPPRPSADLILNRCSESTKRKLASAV
Bim-Mcl-1: disrupts Bim peptide binding to human Mcl-1. Q07820. Bead-based flow cytometry, Bim peptide-Mcl-1 binding. inhibition, % at 10 µM. 190,000 compounds, 0.1% hits. AID 1009; in the data active = inhibition above about 40%;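 also: 0% = no compound tracer wells and 100% = peptide blocker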
An asterisk follows results filed as active; x = no result given; ! = not active in a repeat.

SMILES | Mcl1-Noxa inh | 14-3-3 Bad inh | Mcl1 Bid PPI | p47phox inh | Bim-Mcl-1
O=C(Nc1ccc(Cl)c(Cl)c1)c1ccc(Cl)c(Cl)c1 | 9 | 3 | -24 | -6 | x
CCCCC(=O)N(c1ccc(C)c(C)c1)C1C=CS(=O)(=O)C1 (centres undefined) | -18 | 93* | -5 | 3 | 1
COc1ccc(/C=N/n2cncn2)cc1Cn1nc(C)c([N+](=O)[O-])c1C | 9 | -9 | -4 | -11 | x
NC(=O)c1sc(-c2ccsc2)cc1NS(=O)(=O)c1ccc(C(F)(F)F)cc1 | 28 | 6 | 28 | -14 | x
Clc1ccccc1CN1CCC(Cc2ccccc2)CC1 | 20 | 35 | 54* | 1 | -3
O=C1c2cccnc2C(Nc2ccc(F)c(Cl)c2)N1Cc1cccs1 (centres undefined) | 31 | 26 | 52* | -4 | 0
NC(=S)N/N=C/c1coc2cc(Br)ccc2c1=O | 18 | -4 | -27 | -9 | x
NC(=O)c1ccsc1NC(=O)c1ccc(N2CCCC2=O)cc1 | 55* | -10 | -2 | -24 | 0
CC(C)CC(=O)Nc1ccc2ccccc2c1 | 1 | -10 | -10 | 91*! | 0
CCCn1c(=O)[nH]c(=O)c2c1nc(-c1cccs1)n2CCOC | -3 | -6 | -11 | -9 | -3
CCOC(=O)C1=CSC2=NS(=O)(=O)CCN12 | 6 | 6 | 8 | 3 | -2
CC1(C)Cc2cccc(OCC(=O)OCC(=O)Nc3cccc(S(N)(=O)=O)c3)c2O1 | -1 | 3 | 93* | -7 | x
CC(=O)c1ccc(NC(=O)c2ccc3nc(-c4ccco4)c(-c4ccco4)nc3c2)cc1 | 101* | 40 | 97* | -26 | 10
CCCc1nn2c(=O)cc(O)nc2s1 | 20 | -26 | -41 | -18 | -2
CCOCC(=O)Nc1cc(Cl)c(OC)cc1OC | 2 | -4 | -17 | -4 | 0
Cc1cc(C)n2cnnc2n1 | -1 | -2 | -15 | -50 | x
CN1CCN(CCOc2cccc(Cl)c2)CC1 | 9 | 73* | -13 | -16 | -1
CC(C)(C)c1nc(CN2CCOCC2)cc(CN2CCOCC2)c1O | 21 | 79* | -8 | 8 | 1
COc1ccc(OC)c(S(=O)(=O)NC(N)=NCCc2ccccc2OC)c1 | -23 | -9 | 15 | -6 | -1
CCN(CC)c1ccc(NC(=O)CSc2nc(C)cc(=O)[nH]2)cc1 | 22 | -2 | -27 | 6 | 0
Cc1cc(NC(=O)CN2CCCCCCC2)no1 | 21 | 40 | 64* | -10 | -4
COc1cc(/C=C(/C#N)c2nc(-c3cc4ccccc4oc3=O)cs2)cc([N+](=O)[O-])c1O | 98* | 97* | 97* | -29 | x
O=C(CCc1nnc(COc2ccccc2)o1)NC1(c2ccccc2)CC1 | 2 | -8 | -8 | 0 | -3
COC(=O)C(C(=O)OC)c1ncccc1[N+](=O)[O-] | 7 | 85* | -10 | -3 | x
COc1ccc(/C=C2\SC(=O)N(CCC(=O)Nc3ccc(S(=O)(=O)Nc4nccs4)cc3)C2=O)cc1 | 93* | 0 | 23 | -6 | -2
SMILES | Mcl1-Noxa inh | 14-3-3 Bad inh | Mcl1 Bid PPI | p47phox inh | Bim-Mcl-1
COc1cc2cc3c(N)c(C(=O)Nc4sc(C)c(C)c4C#N)sc3nc2cc1OC | 98* | 56 | 66* | -38 | 5
CCOCCCNC(=O)c1cc(=O)n(Cc2cccc(C)c2)c2ccccc12 | 9 | 2 | -5 | -14 | -27
COc1ccc(S(=O)(=O)Nc2c(C)nc3nc[nH]n3c2=O)cc1 | 7 | -19 | 66* | -9 | -4
Cc1cc(CCC(=O)O)c(C)cc1CCC(=O)O | 5 | 83* | -41 | 3 | 0
O=C(NC(Cc1c[nH]c2ccccc12)C(=O)OCC(=O)c1cccc2ccccc12)c1cccs1 (centres undefined) | 12 | 7 | -15 | -75 | -3
COc1ccc(-n2c(N)c(-c3nc4ccccc4n3C)sc2=S)cc1 | 89* | 7 | -7 | -5 | -3
O=c1cc(C(Cl)(Cl)Cl)oc2c1ccc1ccccc12 | -3 | -6 | 5 | -15 | 0
Nc1ccc(C2=Nc3cccc4cccc(c34)N2)cc1 | 77* | 9 | 10 | 15 | 3
Cc1nn(Cc2ccccc2)c(Cl)c1/C=C/C(=O)OC(C(=O)NC(N)=O)C(C)C (centres undefined) | 9 | -8 | 3 | -7 | 0
COc1cc(NC(=O)Cn2c(=O)n(-c3cccc(C)c3)c(=O)c3c(C)c(C)sc32)cc(OC)c1 | -11 | -4 | -18 | -22 | -4
Cc1ccc(-n2[nH]c(C)c(C=Nc3ccc(S(=O)(=O)Nc4nccs4)cc3)c2=O)cc1C | 61* | 6 | 35 | -8 | -3
Cc1sc(NC(=O)c2ccccc2)c(C(=O)N2CCN(C)CC2)c1C | 38 | 0 | 86* | -6 | 0
COc1ccc(C(CNC(=O)c2ccccc2SC)N(C)C)cc1 (centres undefined) | -14 | -5 | -18 | -7 | -1
O=C(/C=C/c1ccc(Br)cc1)NC(=S)Nc1ccc(S(=O)(=O)Nc2nccs2)cc1 | 52* | 39 | 58* | -32 | -2
O=C(NN1CCN(Cc2ccccc2Cl)CC1)c1ccc(Br)cc1 | 21 | -6 | -23 | 2 | -1
COC(=O)C1=C(O)/C(=C\c2ccc(CNC(=O)C(=O)Nc3ccc(C)cc3)o2)N=C1C | 46 | 40 | 18 | 19 | 1
O=C(COC(=O)Cn1cnc2ccccc21)Nc1cc2c(cc1Cl)C(=O)c1ccccc1C2=O | 54* | 41 | 0 | 14 | 0
CCOC(=O)c1cc(-c2ccc(C#N)cc2)nc2c1c(C)nn2CCC#N | 16 | 4 | -16 | -4 | 1
NC(=S)n1[nH]c(-c2ccc([N+](=O)[O-])cc2)c(N=Nc2ccc(Cl)cc2)c1=O | 73* | 93* | 98* | 29 | 0
C=CCNc1nc(C)c(C(C)=O)cc1C#N | 10 | -16 | -3 | -18 | 4
O=C(Nc1ccc2c(c1)nc1n2CCOC1)c1ccco1 | 10 | 0 | -7 | -8 | -2
O=C(Nc1ccccc1)c1ccc2nc(-c3ccco3)c(-c3ccco3)nc2c1 | 101* | -6 | 32 | 0 | 13
C#CCOCCOCCOCCNc1nc(N2CCN(C(=O)Cn3cc(CC(C)O)nn3)CC2)nc(N2CCN(C(=O)[C@H](CCCCN)n3cc(CCC(=O)O)nn3)CC2)n1 (some centres undefined) | 19 | 72* | 37 | -6 | 0
Cc1ccc(S(=O)(=O)NC(C)(C)CN2CCC(Cc3ccccc3)CC2)cc1 | 45 | 30 | 4 | -13 | x
Cc1cccc(NC(=S)N(C)C)c1C | 0 | -5 | -24 | -17 | x
O=C(/C=C/c1ccco1)c1ccc(NC(=O)C23CC4CC(CC(C4)C2)C3)cc1 | 60* | -4 | 31 | -66 | -4
Cc1cc(NC2CCCCC2)nc(-c2ccccc2O)n1 | 28 | 22 | 52* | -2 | -3

Screens (PubChem BioAssay)
